Measured values reported in PubChem BioAssay (EPA / NIEHS).
The source made the active and inactive calls. The calls were made as follows: active = hit-call score of the fitted dose curve at least 0.9, where 1 is the maximum; inactive = score below 0.9.

Tests used:
[1] = Tanguay_ZF_120hpf_MO24: Oregon State University Tanguay Lab 24 Hour Post-fertilization zebrafish Assay for Mortality (AID 2284389)
Summary of the method: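 Dechorionated wild-type zebrafish embryos, 1 per well, statically exposed from 6 hpf at 28C, 0.64% DMSO final. Mortality scored as binary present/absent at 24 hpf by brightfield microscopy, relative to DMSO.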

[2] = Tanguay_ZF_120hpf_MORT: Oregon State University Tanguay Lab 120 Hour Post-fertilization zebrafish Assay for Mortality (AID 2284399)
Summary of the method: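 Dechorionated wild-type Tropical 5D zebrafish embryos, one per well from 6 hpf, static exposure to 120 hpf at 28C in sealed dark plates, 0.64% DMSO final. Mortality scored as binary by brightfield at 24 and 120 hpf.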

[3] = Tanguay_ZF_120hpf_EDEM: Oregon State University Tanguay Lab 120 Hour Post-fertilization zebrafish Assay for Edema Malformation (AID 2284400)
Summary of the method: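 Dechorionated Tropical 5D wild-type embryos, one per well, statically exposed from 6 to 120 hpf at 28C in 0.64% DMSO. Edema scored present/absent by brightfield microscopy at 120 hpf; dead embryos not scored; fit versus DMSO.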

[4] = Tanguay_ZF_120hpf_BRN: Oregon State University Tanguay Lab 120 Hour Post-fertilization zebrafish Assay for Brain Region Malformation (AID 2284402)
Summary of the method: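 Dechorionated wild-type Tropical 5D zebrafish embryos exposed statically from 6 to 120 hpf at 28C, one per well, 0.64% DMSO final. Brain malformation scored at 120 hpf by brightfield as present/absent; dead embryos not scored.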

[5] = Tanguay_ZF_120hpf_TCHR: Oregon State University Tanguay Lab 120 Hour Post-fertilization zebrafish Assay for Touch Responsive (AID 2284403)
Summary of the method: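 Dechorionated Tropical 5D wild-type zebrafish embryos, one per well from 6 hpf, were statically exposed to 120 hpf at 28 °C (0.64% DMSO). Touch response was scored present/absent at 120 hpf and not scored in dead larvae.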

[6] = Tanguay_ZF_120hpf_ANY: Oregon State University Tanguay Lab 120 Hour Post-fertilization zebrafish Assay for Any Mortality and Malformation (AID 2284404)
Summary of the method: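 Dechorionated Tropical 5D wild-type embryos, one per well from 6 hpf, static exposure in sealed, dark plates at 28C until 120 hpf, 0.64% DMSO final. Brightfield scoring of mortality and malformations as binary presence/absence, pooling 13 morphology endpoints.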

[7] = CCTE_Padilla_ZF_Score.Craniofacial: CCTE's 144 Hour Post-fertilization zebrafish Assay Score for Craniofacial Malformation, Padilla Lab (AID 2284405)
Summary of the method: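 Wild-type zebrafish embryos (with chorions), one per well in 10% Hanks', were dosed at 6–8 hpf in sealed plates and kept at 26C. They were rinsed at 5 dpf. At 6 dpf two blinded assessors scored craniofacial malformations by brightfield stereomicroscopy.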

[8] = CCTE_Padilla_ZF_Score.Edema: CCTE's 144 Hour Post-fertilization zebrafish Assay Score for Edema Malformation, Padilla Lab (AID 2284406)
Summary of the method: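 Wild-type zebrafish embryos, one per well in Hanks' solution, dosed at 6-8 hpf, sealed and reared at 26C on a 14:10 h cycle; rinsed on 5 dpf. At 6 dpf, blinded assessors scored edema by stereomicroscopy.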

[9] = CCTE_Padilla_ZF_Score.Swim_bladder: CCTE's 144 Hour Post-fertilization zebrafish Assay Score for Swim Bladder Malformation, Padilla Lab (AID 2284408)
Summary of the method: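 Wild-type zebrafish embryos, one per well in 10% Hanks', dosed at 6–8 hpf, sealed, reared at 26C and rinsed at 5 dpf. Blinded assessors scored uninflated swim bladder by stereomicroscopy at 6 dpf, relative to DMSO.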

[10] = CCTE_Padilla_ZF_Score.General: CCTE's 144 Hour Post-fertilization zebrafish Assay Score for General Malformation, Padilla Lab (AID 2284411)
Summary of the method: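 Wild-type zebrafish embryos were plated singly at 6-8 hpf in 10% Hanks' and exposed in sealed wells at 26C until rinsed on 5 dpf. At 6 dpf two blinded assessors scored mortality, hatching and malformations by stereomicroscopy; gain-of-signal versus DMSO.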

[11] = CCTE_Padilla_ZF_Score.Tail: CCTE's 144 Hour Post-fertilization zebrafish Assay Score for Tail Malformation, Padilla Lab (AID 2284414)
Summary of the method: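 Wild-type zebrafish embryos, one per well in 200 uL 10% Hanks', dosed at 6-8 hpf, sealed, and kept at 26 C on a 14:10 h light cycle. Chemical was rinsed out at 5 dpf. Blinded brightfield scoring of tail defects followed at 6 dpf.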

[12] = CCTE_Padilla_ZF_Score.Blood_pooling: CCTE's 144 Hour Post-fertilization zebrafish Assay Score for Blood Pooling, Padilla Lab (AID 2284415)
Summary of the method: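 Wild-type outbred zebrafish embryos, one per well in 10% Hanks', exposed from 6–8 hpf in sealed plates at 26C on 14:10 h light:dark, rinsed at 5 dpf. Blinded stereomicroscope scoring of blood pooling at 6 dpf; gain-of-signal versus DMSO.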

[13] = CCTE_Padilla_ZF_Score.Any: CCTE's 144 Hour Post-fertilization zebrafish Assay Score for Any Mortality or Malformation, Padilla Lab (AID 2284416)
Summary of the method: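 Wild-type zebrafish embryos with chorions, one per well in 10% Hanks' from 6–8 hpf, dosed in sealed plates at 26 C, 14:10 h light:dark; rinsed at 5 dpf; blinded scoring at 6 dpf for death or malformation, versus DMSO.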

[14] = Tanguay_ZF_120hpf_DP24: Oregon State University Tanguay Lab 24 Hour Post-fertilization zebrafish Assay for Delayed Development (AID 2284390)
Summary of the method: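 Dechorionated 5D wild-type zebrafish embryos exposed statically from 6 hpf, one per well, 0.64% DMSO final, 28 C, sealed and dark. Developmental progression scored at 24 hpf by brightfield as binary present/absent; dead embryos excluded.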

[15] = CCTE_Padilla_ZF_Score.Position: CCTE's 144 Hour Post-fertilization zebrafish Assay Score for Position, Padilla Lab (AID 2284409)
Summary of the method: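 Wild-type zebrafish embryos (with chorions) exposed singly from 6–8 hpf in sealed wells of Hanks' solution at 26C, rinsed at 5 dpf. At 6 dpf, blinded assessors scored abnormal water-column position by brightfield stereomicroscopy, relative to DMSO.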

[16] = Tanguay_ZF_120hpf_AXIS: Oregon State University Tanguay Lab 120 Hour Post-fertilization zebrafish Assay for Axial Malformation (AID 2284398)
Summary of the method: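 Dechorionated 5D wild-type zebrafish embryos exposed statically, one per well, from 6 to 120 hpf at 28C, 0.64% DMSO. Axial malformation scored as present/absent by brightfield microscopy at 120 hpf; dead embryos not scored.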

[17] = Tanguay_ZF_120hpf_CRAN: Oregon State University Tanguay Lab 120 Hour Post-fertilization zebrafish Assay for Craniofacial Malformation (AID 2284397)
Summary of the method: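 Dechorionated Tropical 5D wild-type zebrafish embryos, one per well, were statically exposed from 6 to 120 hpf at 28C in 0.64% DMSO, with 5uM trimethyltin chloride as positive control. Craniofacial malformation was scored present/absent by brightfield microscopy, relative to DMSO.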

[18] = CCTE_Padilla_ZF_Score.Spine: CCTE's 144 Hour Post-fertilization zebrafish Assay Score for Spine Malformation, Padilla Lab (AID 2284407)
Summary of the method: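 Wild-type zebrafish embryos, one per well in Hanks' solution, dosed at 6–8 hpf in sealed plates at 26C, 14:10 h light:dark; rinsed at 5 dpf. Two blinded assessors scored spinal defects by stereomicroscopy at 6 dpf; fitted versus DMSO.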

[19] = CCTE_Padilla_ZF_Score.Living: CCTE's 144 Hour Post-fertilization zebrafish Assay Score for Viability, Padilla Lab (AID 2284410);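 also: larval death at 6 dpf judged by absent heartbeat or coagulation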
Summary of the method: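 Wild-type zebrafish embryos were exposed singly from 6–8 hpf in sealed wells of Hanks' solution at 26C, then rinsed at 5 dpf. At 6 dpf, blinded assessors scored mortality (no heartbeat or coagulation) by stereomicroscopy, fitted against DMSO.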

TTR (gene 7276) = assay: CCTE_GLTED_hTTR_0.125uM: CCTE's human Transthyretin (hTTR) Inhibition Assay, with 0.125uM TTR, Great Lakes Toxicology and Ecology Division (GLTED) Lab (AID 2284431);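 also: hits lower the fluorescence signal relative to DMSO baseline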
Summary of the method: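 Cell-free displacement of ANSA probe from 0.125uM TTR after 2 h incubation with chemical. Fluorescence read at 380 nm excitation/475 nm emission; loss of signal relative to DMSO indicates T4-site displacement.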

## OCC(F)(F)C(F)(F)C(F)(F)C(F)(F)C(F)(F)C(F)F
[1]
  outcome: inactive
[2]
  outcome: inactive
[3]
  outcome: inactive
[4]
  outcome: inactive
[5]
  outcome: inactive
[6]
  outcome: inactive
[7]
  outcome: inactive
[8]
  outcome: inactive
[9]
  outcome: inactive
[10]
  outcome: inactive
[11]
  outcome: inactive
[12]
  outcome: inactive
[13]
  outcome: inactive

## C=C(C)C(=O)OCC(F)(F)C(F)(F)C(F)(F)C(F)(F)C(F)(F)C(F)(F)C(F)(F)F
[1]
  outcome: inactive
[14]
  outcome: inactive
[2]
  outcome: inactive
[3]
  outcome: inactive
[4]
  outcome: inactive
[5]
  outcome: inactive
[7]
  outcome: inactive
[15]
  outcome: inactive
[10]
  outcome: inactive
[11]
  outcome: inactive
[12]
  outcome: inactive
[13]
  outcome: inactive

## FC1CC(F)(F)C(F)(F)C1(F)F (configuration not stated)
[1]
  outcome: inactive
[16]
  outcome: inactive
[2]
  outcome: inactive
[3]
  outcome: inactive
[4]
  outcome: inactive
[5]
  outcome: inactive

## O=C(CC(=O)C(F)(F)C(F)(F)F)C(F)(F)F
[1]
  outcome: inactive
[14]
  outcome: inactive
[17]
  outcome: inactive
[2]
  outcome: inactive
[3]
  outcome: inactive
[4]
  outcome: inactive
[5]
  outcome: inactive
[7]
  outcome: inactive
[10]
  outcome: inactive
[11]
  outcome: inactive
[12]
  outcome: inactive
[13]
  outcome: inactive

## FC(F)(F)C(F)(F)C(F)(F)C(F)(F)CCI
[1]
  outcome: inactive
[17]
  outcome: inactive
[2]
  outcome: inactive
[3]
  outcome: inactive
[4]
  outcome: inactive
[5]
  outcome: inactive
[7]
  outcome: inactive
[8]
  outcome: inactive
[18]
  outcome: inactive
[10]
  outcome: inactive
[11]
  outcome: inactive
[12]
  outcome: inactive
[13]
  outcome: inactive

## C=CC(=O)OCC(F)(F)C(F)(F)C(F)(F)C(F)(F)COC(=O)C=C
[1]
  AC50: 28.3 µM (active)
[2]
  AC50: 17.5 µM (active)
[3]
  outcome: inactive
[4]
  outcome: inactive
[5]
  outcome: inactive
[7]
  outcome: inactive
[8]
  AC50: 4.88 µM (active)
[18]
  outcome: inactive
[9]
  AC50: 4.37 µM (active)
[10]
  outcome: inactive
[11]
  outcome: inactive
[12]
  outcome: inactive
[13]
  AC50: 4.38 µM (active)

## O=S(=O)(OCCOC(F)(F)F)C(F)(F)F
[1]
  outcome: inactive
[14]
  outcome: inactive
[2]
  outcome: inactive
[3]
  outcome: inactive
[4]
  outcome: inactive
[5]
  outcome: inactive
[7]
  outcome: inactive
[10]
  outcome: inactive
[11]
  outcome: inactive
[12]
  outcome: inactive
[13]
  outcome: inactive

## O=C(O)C(F)(OC(F)(F)C(F)(OC(F)(F)C(F)(F)C(F)(F)F)C(F)(F)F)C(F)(F)F (configuration not stated)
[1]
  outcome: inactive
[2]
  outcome: inactive
[3]
  outcome: inactive
[4]
  outcome: inactive
[5]
  outcome: inactive
[7]
  outcome: inactive
[10]
  outcome: inactive
[11]
  outcome: inactive
[12]
  outcome: inactive
[13]
  outcome: inactive

## C=CC(=O)OCC(F)(F)C(F)(F)C(F)(F)C(F)(F)C(F)(F)C(F)(F)C(F)(F)F
[1]
  outcome: inactive
[2]
  outcome: inactive
[3]
  outcome: inactive
[4]
  outcome: inactive
[5]
  outcome: inactive
[7]
  outcome: inactive
[10]
  outcome: inactive
[11]
  outcome: inactive
[12]
  outcome: inactive
[13]
  outcome: inactive

## CCCCCCS
[10]
  outcome: inactive

## FC(F)(F)C(F)(F)CNCC(F)(F)C(F)(F)F
[1]
  outcome: inactive
[2]
  outcome: inactive
[3]
  outcome: inactive
[4]
  outcome: inactive
[5]
  outcome: inactive
[7]
  outcome: inactive
[19]
  outcome: inactive
[10]
  outcome: inactive
[11]
  outcome: inactive
[12]
  outcome: inactive
[13]
  AC50: 0.00326 µM (active)

## OCC(F)(F)C(F)(F)C(F)(F)C(F)(F)C(F)(F)C(F)(F)F
[1]
  outcome: inactive
[2]
  outcome: inactive
[3]
  outcome: inactive
[4]
  outcome: inactive
[5]
  outcome: inactive
[7]
  outcome: inactive
[10]
  outcome: inactive
[11]
  outcome: inactive
[12]
  AC50: 93.7 µM (active)
[13]
  AC50: 80.5 µM (active)

## CCCCC(CC)COP(=O)(O)OCC(CC)CCCC (configuration not stated)
TTR (gene 7276)
  AC50: 5.44 µM (active)

## CCCCCCC(C)OC(=O)CCCCC(=O)OC(C)CCCCCC (configuration not stated)
[10]
  outcome: inactive

## FC(F)(F)C(F)(F)C(F)(F)C(F)(F)C(F)(F)C(F)(F)C(F)(F)Br
[1]
  outcome: inactive
[2]
  outcome: inactive
[3]
  outcome: inactive
[4]
  outcome: inactive
[5]
  outcome: inactive
[7]
  outcome: inactive
[9]
  outcome: inactive
[15]
  outcome: inactive
[10]
  outcome: inactive
[11]
  outcome: inactive
[12]
  outcome: inactive
[13]
  outcome: inactive

## Nc1ccc([N+](=O)[O-])cc1O
[10]
  outcome: inactive

## FC(F)(I)C(F)(F)C(F)(F)C(F)(F)I
[7]
  AC50: 76.2 µM (active)
[10]
  AC50: 24.3 µM (active)
[11]
  AC50: 80.4 µM (active)
[12]
  outcome: inactive
[13]
  AC50: 16.9 µM (active)
